# PLK1 PBD block: blocks phosphopeptide binding to human PLK1 polo-box domain; Plk1 PBD binding of FITC phosphopeptide, fluorescence polarization; Potency, µM, most hits filed as inhibitors; 360,000 compounds, 2.8% hits; AID 720504; also: series mostly up to about 57 µM; nearly all actives have a fitted effect of over 65% in size
# uPA generation: cell surface uPA generation inhibition. cell surface uPA generation assay, qHTS. Potency, µM (doses to about 38.3 µM), actives largely listed as inhibitors. 330,000 compounds, 0.31% hits. AID 540303; active = well fitted inhibition curve with a large enough effect; inconclusive = small, poorly fitted or top-dose-only effect; inactive = no such curve, though single readings can be large or run the other way; tested in mouse RAW 264.7 cells; also: nearly all actives have a fitted effect of over 55% in size
# VDR inhibitor: vitamin D3 receptor (human) inhibition | P11473 | VDR-SRC2-3 peptide fluorescence polarization, 2 h | Potency, µM, actives largely listed as inhibitors | 400,000 compounds, 0.93% hits
# Target sequence (P11473 whole entry, looked up): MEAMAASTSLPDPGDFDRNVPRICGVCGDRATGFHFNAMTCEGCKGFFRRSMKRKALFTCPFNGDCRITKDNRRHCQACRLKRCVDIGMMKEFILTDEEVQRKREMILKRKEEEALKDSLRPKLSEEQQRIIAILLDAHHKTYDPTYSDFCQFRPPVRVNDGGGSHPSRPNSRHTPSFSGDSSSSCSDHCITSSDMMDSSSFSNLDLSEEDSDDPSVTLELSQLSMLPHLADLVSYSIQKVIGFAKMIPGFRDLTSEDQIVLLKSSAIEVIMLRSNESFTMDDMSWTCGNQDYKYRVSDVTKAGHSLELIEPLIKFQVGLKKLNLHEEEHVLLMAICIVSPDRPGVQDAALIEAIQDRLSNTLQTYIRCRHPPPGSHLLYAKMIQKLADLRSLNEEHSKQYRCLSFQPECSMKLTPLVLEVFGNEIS
#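 Measured by FP: displacement of SRC2-3 coactivator peptide from VDR by library compounds, following a two-hour ambient incubation.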
# TSHR antagonist: blocks TSH signaling through the human TSH receptor | P16473 | AID 504810 | TSHR-expressing cells, TSH-stimulated cAMP HTRF, 2 h; hits give low values | 330,000 compounds, 0.2% hits | activity change, negative = inhibition, % at 11.5 µM;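 active = activity change below a set negative limit, meaning inhibition stronger than a set level, cut at about -70% in these data; inconclusive = activity change between two set negative limits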
#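 Cell-based HTRF cAMP assay; TSHR cells + compound, TSH EC80 (4nM final), 2 h, 37 deg C. Lysis with anti-cAMP cryptate and cAMP-d2, 30 min RT, read 665/620 nm.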
# PTAP TSG101 blk: blocks PTAP/TSG101 interaction to inhibit HIV-1 budding. Fluorescence polarization, FITC-PTAP peptide / Tsg101 binding. AID 493005. Potency, µM (series often up to 115 µM), actives largely listed as inhibitors. Q99816. 340,000 tested, under 10 active; active = well fitted inhibition curve with a large enough effect in the main read-out, with a control signal flat, not every such curve was filed as active; inconclusive = small, poorly fitted or top-dose-only effect, or effect the other way, or a change in a side signal; inactive = no such curve, though single readings can be large or run the other way
#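 Tsg101 binding domain (10 uM final) was mixed with compound and a FITC-labeled PTAP peptide (50 nM final) in HEPES pH 7.5 buffer with NaCl, Tween 20, EDTA and TCEP; fluorescence polarization was read after 20 min at r.t.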
# VDR inh confirm: confirmation of human vitamin D receptor inhibitors; 840 compounds, 89% hits; shares compounds with VDR inhibitor; VDR-coactivator inhibition assay, qHTS confirmation; Potency, µM, actives largely listed as inhibitors
# VDR FP: confirmation of human VDR-coactivator binding inhibitors, fluorescein label; Potency, µM (top dose mostly 57.1 µM), usual class: inhibitors; AID 602200; shares compounds with VDR inhibitor; 840 compounds, 48% hits; VDR-coactivator binding, fluorescein fluorescence polarization
# VDR bla: confirmation of human vitamin D receptor inhibitors in reporter cells. shares compounds with VDR inhibitor. VDR beta-lactamase reporter cells, FRET ratio; cells co-treated with VDR agonist LG190178. Potency, µM (top dose mostly 46.1 µM), most hits filed as inhibitors. 840 compounds, 23% hits. AID 602202
# VDR cytotox: counter-screen for vitamin D receptor inhibitors: cytotoxicity. Potency, µM (top dose mostly 48.3 µM), usual class: cytotoxic. 840 compounds, 18% hits. cytotoxicity counter-screen, cell viability, qHTS. AID 602204. shares compounds with VDR inhibitor; also: nearly all actives have a fitted effect of over 75% in size
# A number is an active result; - = inactive; ? = inconclusive; . = not tested or not shown. In the library only some 3.1% were active in any assay of this set; here they are far more common. Unless noted, calls follow the shape of the dose curve; as a rule, active = well fitted curve in the direction sought with a large enough effect; inconclusive = small, poorly fitted or top-dose-only effect, or another doubt; inactive = no such curve, though single readings can be large; an effect the other way counts as inactive or inconclusive.
SMILES,PLK1 PBD block,uPA generation,VDR inhibitor,TSHR antagonist,PTAP TSG101 blk,VDR inh confirm,VDR FP,VDR bla,VDR cytotox
CCC(=O)Nc1cccc(C(=O)/C=C/c2cc(Br)ccc2OC)c1,-,-,?,-,-,8.9,14µM,4.6µM,?
CC1=C(C#N)C(=O)NC(=O)/C1=C\c1ccc(-c2cc(C)c(C)cc2[N+](=O)[O-])o1,4.74µM,-,25.1µM,-,-,10,8.91µM,-,-
CCOc1ccccc1NC(=O)C(=O)NCCc1sc(-c2cccc(F)c2)nc1C,.,.,-,.,.,.,.,.,.
COc1ccccc1NS(=O)(=O)c1cc(NC(=O)c2cccs2)ccc1N1CCCC1,5.32µM,-,22.4µM,-,-,5.97,?,-,-
O=C(NCc1ccc2c(c1)OCO2)c1nc(S(=O)(=O)Cc2ccccc2)ncc1Cl,?,-,22.4µM,-,-,9.47,?,18.4µM,?
COC(=O)c1ccccc1NC(=O)c1nc(S(=O)(=O)Cc2ccccc2)ncc1Cl,?,-,?,-,-,3.16,3.16µM,9.2µM,21.2µM
COC(=O)[C@]12CCCCC=C1N(Cc1ccco1)C(=O)[C@H](CC(=O)NCc1cccc3ccccc13)C2,-,.,.,.,.,.,.,.,.
O=C(NC1CCCC1)c1ccc2nc(-c3ccco3)c(-c3ccco3)nc2c1,8.4µM,-,?,-,-,10,3.2µM,-,-
O=C1NC[C@@H](Cc2ccc(O)cc2)N(CCc2cc(C(F)(F)F)cc(C(F)(F)F)c2)C1=O,-,.,.,.,.,.,.,.,.
Cc1c2ccncc2cc2c1[nH]c1ccccc12,-,-,-,.,-,.,.,.,.
O=C(/C(=C/c1ccncc1)n1ccnc1)c1ccc(Cl)cc1Cl,27µM,-,79µM,-,-,13,13µM,-,-
CC(C)N(CCC(=O)c1ccc2ccccc2c1)Cc1ccccc1,3.4µM,3.2µM,5µM,?,-,15,7.1µM,?,?
O=C(CCS(=O)(=O)c1nc(-c2ccc3c(c2)OCO3)cc(C(F)(F)F)n1)Nc1ccc(F)cc1F,.,.,40µM,.,.,11,14µM,?,-
Cc1ccc(C(c2cc(Cl)c3cccnc3c2O)N2CCN(C)CC2)cc1 (centres undefined),1.5µM,-,45µM,-,-,19,?,-,?
O=C1NN(c2cccc(Br)c2)C(=O)/C1=C\c1ccc(N2CCOCC2)cc1,?,-,-,-,-,.,.,.,.
c1ccc(CCNc2nnnn2-c2ccccc2)cc1,-,-,-,-,-,.,.,.,.
CCN(CC)c1ccc(NC(=O)c2ccccc2Br)cc1S(=O)(=O)Nc1ccccc1OC,1.5µM,-,22.4µM,-,-,2.99,2.82µM,-,-
CC(C)C(NC(=O)c1ccccc1F)C(=O)NCc1ccc(S(=O)(=O)N2CCOCC2)cc1 (centres undefined),-,-,-,-,-,.,.,.,.
COc1ccc2c(c1OC)OCC(c1ccc(OC)c(OC)c1OC)C2 (centres undefined),.,.,-,.,.,.,.,.,.
CCN1CCN(C(=O)c2ccc3c(c2)N(Cc2cccc(Cl)c2)C(=O)c2ccccc2S3(=O)=O)CC1,.,.,-,.,.,.,.,.,.
COc1ccc(NC(=O)c2ccc3c(c2)N(Cc2cccc(Cl)c2)C(=O)c2ccccc2S3(=O)=O)cc1Cl,.,.,-,.,.,.,.,.,.
CC(=O)Oc1cc2c(c(C)c1OC(C)=O)CC=C1[C@]3(C)CC[C@]4(C)CC[C@@](C)(C(=O)O)CC4[C@]3(C)CC[C@]12C (some centres undefined),.,.,-,.,.,.,.,.,.
CC(C)c1ccc(/C=C/c2[nH]c(=O)[nH]c(=O)c2[N+](=O)[O-])cc1,-,-,22µM,-,-,3.8,?,?,-
CCOC(=O)C(=Cc1ccc(N(C)C)cc1)C(=O)c1ccccc1,-,.,.,.,.,.,.,.,.
O=C(Cn1cc(C(F)(F)F)ccc1=O)Nc1ccc(N2CCOCC2)cc1,-,-,-,-,-,.,.,.,.
Cc1ccc(C(C[N+](=O)[O-])n2nc(C)cc2C)cc1 (centres undefined),17µM,-,79µM,-,-,13,8.9µM,?,?
CC(=O)Nc1ccc(-c2cn3ccsc3n2)cc1,-,-,-,-,-,.,.,.,.

# Assay outcomes as filed in PubChem.
